Shown are actives, neighbours in structure and some others; about 21% of the full set was active somewhere.
Cycloheximide cs: counter-screen hit for Shiga toxin inhibitors, cycloheximide. cell reporter, cycloheximide protein synthesis inhibition counterscreen. max response, %. 12% of 300,000 active; in the data active means max response mostly above about 13%, no sharp cut-off; inactive means mostly below about 14%; further: read at 38.3 µM for the half of the compounds with a filed dose; 0% is about no effect
NS1 inh: influenza NS1 inhibition; Potency, µM (series often up to 46.1 µM), inactives show at the highest dose activity, positive = more growth; 0.4% of 270,000 active; AID 2326; calls by dose curve; further: potency means the concentration at half of the fitted maximal effect; actives are rising curves; nearly all actives have a fitted effect of over 50% in size
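Read-out: OD600 growth recovery of NS1-expressing budding yeast. Cells grown overnight at 30C in -URA glucose medium, washed, resuspended and diluted 1:100 in 2% galactose assay medium, pH 6.0. Same strain lacking NS1 served as positive control.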
Shiga toxin inh: Shiga toxin inhibition | Vero cells, Shiga toxin protein synthesis inhibition reporter | inhibition, % at 38.7 µM | 9.2% of 290,000 active | AID 2315; in the data active means inhibition mostly above about 28%, no sharp cut-off; inactive means mostly below about 43%; further: 0% is about no effect
Pf growth 48h: inhibits P. falciparum growth in the first generation, 48 h; Potency, µM (highest dose often 28.7 µM), without a hit: at the top dose activity change, negative = inhibition, most hits filed as inhibitors; 5.9% of 310,000 active; P. falciparum luciferase growth in erythrocytes, 48 h; AID 504832; further: potency means the concentration at half of the fitted maximal effect; on the % scale 0 is the no-effect control and ±100 the full control effect
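Luciferase-expressing parasites in RBCs, 2% Hct / 0.1% parasitemia final; RPMI 1640 + 0.5% Albumax; 37 C, 5% CO2, one generation; luminescence read-out, lower signal = inhibition.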
Pf growth 96h: inhibits malaria parasite growth, 96 h. P. falciparum luciferase reporter growth, 96 h. Potency, µM (series often up to 28.7 µM), inactives show top-dose activity change, negative = inhibition, hits mostly inhibitors. 6.9% of 320,000 active; further: potency means the concentration at half of the fitted maximal effect; on the % scale 0 is the no-effect control and ±100 the full control effect
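P. falciparum expressing integrated firefly luciferase, in erythrocytes at 2% hematocrit, 0.05% parasitemia, incubated with compounds 96 h at 37 C, 5% CO2. Growth inhibition read as loss of luminescence; two-generation exposure targets delayed-death apicoplast inhibitors.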
SARS PLpro yeast: SARS-CoV PLP inhibition in yeast; S. cerevisiae expressing SARS-CoV PLpro, growth rescue; Potency, µM (titrated, usually from 32.9 µM), for inactives: top-dose activity, positive = growth rescue, actives largely listed as activators; 0.19% of 330,000 active; AID 485353; calls by dose curve; further: potency means the concentration at half of the fitted maximal effect; 0% is about no effect; nearly all actives have a fitted effect of over 55% in size
An asterisk follows results filed as active; i = inactive; u = inconclusive; x = not tested or not shown. Unless noted, the call rests on the fitted dose curve; in most records, active means well fitted inhibition curve with a large enough effect; inconclusive means small, poorly fitted or top-dose-only effect, or another doubt; inactive means no such curve, though single readings can be large or run the other way.

SMILES	Cycloheximide cs	NS1 inh	Shiga toxin inh	Pf growth 48h	Pf growth 96h	SARS PLpro yeast
CC(=O)Nc1cccc(NC(=O)Cc2cccs2)c1	-1	3%	-7	-4%	u	-3%
Cc1ccc(-c2nc(N/N=C/c3ccncc3)c3ccccc3n2)cc1	55*	3%	76*	x	u	12%
COc1ccc(S(=O)(=O)Cc2ccc(C(=O)NC3CCCCC3)o2)cc1	-2	-11%	-3	11%	-1%	-11%
COc1ccc(-c2[nH]c(-c3ccccc3)nc2SCC(=O)NC2CCCC2)cc1	-3	-76%	-16	-29%	12µM*	12%
Cc1cccc(NC(=O)CN(C)C(=O)C2CCCC2)c1C	x	x	x	4%	7%	-8%
O=c1[nH][nH]c(=O)c2c(NS(=O)(=O)c3ccccc3)cccc12	36*	-5%	62*	2%	u	1%
Cc1cc(C(=O)CSc2n[nH]c(N)n2)c(C)n1-c1ccc(F)cc1	40*	15%	61*	54%	u	25%
CN(C)CCC[C@@H]1c2ccccc2Oc2ccc(C(F)(F)F)cc21	x	-8%	x	x	x	x
O=c1ccc(N=Nc2ccccc2)ccc1O	23*	-99%	33	10µM*	13µM*	-7%
COc1ccc(CCNC(=O)c2c([S-])n(-c3ccc(C)cc3)c3cccc[n+]23)cc1	-3	-4%	23	u	10µM*	-1%
O=C(Nc1ccc2c(c1)Cc1ccccc1-2)c1ccco1	45*	-62%	142*	13%	x	-42%
COc1ccc(/C=N/Nc2nc(-c3cccnc3)nc3ccccc23)cc1OC	31*	11%	62*	6.6µM*	u	-2%
Cc1ccccc1OC1C(=O)N(Cc2ccc3c(c2)OCO3)C1c1sccc1C (stereo not drawn)	-2	9%	-14	u	13µM*	-4%
COc1ccc(OC)c(/C=C2\Oc3cc(OCC(=O)N4CCC(C(=O)O)CC4)ccc3C2=O)c1	-1	u	-8	-7%	-12%	2%
COc1ccc(/C=N/Nc2ncnc3scc(-c4ccccc4)c23)cc1OC	2	u	0	x	10µM*	-3%
O=C(COc1ccc(Cl)cc1)N/N=C/c1cccc2cccnc12	-2	-4%	-35	21%	42%	-5%
CCOc1cccc(NC(=O)Cc2cccs2)c1	13	-5%	41*	36%	22%	2%
CCc1ccc2n(-c3ccc(OC)cc3)c([S-])c(C(=O)Nc3cc(C)cc(C)c3)[n+]2c1	-2	-3%	-2	13µM*	8.3µM*	-1%
CCCCCOc1ccc(/C=C/c2c([N+](=O)[O-])c(=O)n(C)c(=O)n2C)cc1	10	1%	-12	12µM*	u	-2%
CCSc1nn2c(=O)c3ccccc3nc2s1	48*	-20%	85*	x	73%	-1%
COc1ccc(Cl)cc1-c1nc(SCC(=O)NC2CCCC2)n[nH]1	x	x	x	x	x	-20%
CC(C)NS(=O)(=O)c1ccc(NC(=O)Cc2cccs2)cc1	24*	13%	40*	39%	73%	19%
Cc1cc(C(=O)COC(=O)c2cnccn2)c(C)n1-c1ccc(Br)cc1	x	x	x	x	x	-10%
COc1ccc(-c2nc(SCC(=O)NC3CCCCC3)n[nH]2)cc1	24*	-2%	20	1%	u	0%
Cc1nc2ccc(NC(=O)COc3ccccc3C)cc2s1	34*	x	64*	26%	-47%	-6%
SMILES	Cycloheximide cs	NS1 inh	Shiga toxin inh	Pf growth 48h	Pf growth 96h	SARS PLpro yeast
COc1ccc(CCNc2nc(-c3cccnc3)nc3ccccc23)cc1OC	7	-12%	-2	15µM*	u	-4%
Clc1ccccc1-c1nc(N/N=C/c2cccnc2)c2ccccc2n1	-5	u	-17	u	-63%	-17%
Cc1ccc(OS(=O)(=O)c2ccccc2)c(/C=N/N=C2\NC(=O)C(C)S2)c1 (stereo not drawn)	12*	-3%	26	u	u	-12%
CCOc1ccccc1/C=N/Nc1nc(C)cc(=O)[nH]1	-1	1%	-5	4%	-7%	0%
Cc1ccc(-n2c(C)cc(C(=O)COC(=O)c3c(C)noc3C)c2C)cc1	39*	-61%	104*	227%	389%	-26%
CN(CC(=O)Nc1ccc(F)cc1)S(=O)(=O)c1ccc2c(c1)c(=O)n(C)c(=O)n2C	-3	-6%	-8	-9%	-1%	-1%
O=C(Cc1ccccc1)Nc1ccccc1C(=O)N1CCCCCC1	6	-1%	-7	37%	u	0%
Cc1cccc(C)c1NC(=O)COC(=O)c1cccnc1	2	1%	-4	-19%	49%	0%
CCOC(=O)c1c(C)noc1CP(=O)(c1ccccc1)c1ccccc1	-1	-5%	7	-4%	u	1%
CN(C)CCOc1ccccc1Cc1ccccc1	-4	-6%	-8	u	u	-1%
CCc1ccc(NC(=O)C2CCCN2S(=O)(=O)c2ccc3c(c2)C(C)(C)C(=O)N3C)cc1 (stereo not drawn)	10	5%	7	u	-10%	-6%
O=C(NCc1ccc(-n2cccc2)cc1)c1cccc(F)c1	4	x	20	3%	4%	2%
O=C(Cc1cccs1)Nc1cccc(-c2nc3cc4ccccc4cc3[nH]2)c1	68*	u	120*	45%	207%	-53%
Cc1cc(=O)[nH]c(N/N=C/c2c[nH]c3ccccc23)n1	29*	7%	27	u	5%	-1%
Cc1ccc(CN(C)c2nc(-c3cccnc3)nc3ccccc23)o1	0	-23%	-8	u	12µM*	-1%
COC(=O)CNc1nc(-c2cccnc2)nc2ccccc12	-1	-53%	-21	-5%	u	-5%
CN(Cc1ccccc1F)c1nc(-c2cccnc2)nc2ccccc12	-5	-53%	-6	u	u	-13%
CNCCCCOc1ccccc1Cc1ccccc1	-8	x	14	13µM*	17µM*	4%

Screening data from PubChem BioAssay.
